About 79,000 compounds went through this panel and 15% of them were active in at least one assay; those are over-represented in the sample as a whole. A number with no mark means an inactive call. Active and inactive are the calls of the source. Cut-off read from the data, not from the text of the source: active = growth inhibition above about 70%; inactive = the rest.
What was measured:
[1] = NCI Yeast Anticancer Drug Screen. Data for the rad52 strain (AID 147);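 note: 0% = growth of vehicle-treated control cultures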; conditions: S. cerevisiae rad52 mutant growth inhibition, stronger effect = higher value
In short: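 Compounds are applied to a genetically defined yeast strain lacking normal DNA damage repair, and inhibition of growth is expressed relative to cultures given vehicle only.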

[2] = NCI Yeast Anticancer Drug Screen. Data for the wt1 strain (AID 149);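 note: 0% = growth of vehicle-treated wt1 cultures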; conditions: S. cerevisiae wt1 strain (SPY 50644) growth inhibition, stronger effect = higher value
In short: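 wt1 strain grown with compound or vehicle; inhibition taken from the growth difference.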

[3] = NCI Yeast Anticancer Drug Screen. Data for the rad50EPP+ strain (AID 151);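 note: 0% = growth of vehicle-treated control cultures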; conditions: S. cerevisiae rad50 mutant strain, stronger effect = higher value
In short: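 Compounds were applied to the rad50EPP+ yeast strain, which bears a defined DNA repair alteration, and growth inhibition was determined relative to vehicle-treated cultures.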

[4] = NCI Yeast Anticancer Drug Screen. Data for the mgt1 strain (AID 153); conditions: S. cerevisiae mgt1 mutant growth inhibition, stronger effect = higher value
In short: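 Strain: mgt1 yeast, one of a set carrying defined DNA damage repair or cell cycle control alterations. Compound-treated growth compared with vehicle.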

[5] = NCI Yeast Anticancer Drug Screen. Data for the rad50 strain (AID 155);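 note: 0% = growth of vehicle-only cultures of the same strain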; conditions: S. cerevisiae rad50 strain growth inhibition, stronger effect = higher value
In short: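 DNA repair mutant yeast, compound exposure, growth read-out; inhibition is taken relative to vehicle.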

[6] = NCI Yeast Anticancer Drug Screen. Data for the mec2-1 strain (AID 157); conditions: S. cerevisiae mec2-1 strain, stronger effect = higher value
In short: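 Strain: mec2-1 (DNA repair/cell cycle alteration). Compound exposure, then growth measured; inhibition expressed relative to vehicle.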

[7] = NCI Yeast Anticancer Drug Screen. Data for the rad14 strain (AID 159);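 note: 0% = growth of vehicle-treated control cultures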; conditions: S. cerevisiae rad14 strain growth inhibition, stronger effect = higher value
In short: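 DNA repair-defective yeast, compound-exposed; % growth inhibition derived by comparison with vehicle-treated controls.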

[8] = NCI Yeast Anticancer Drug Screen. Data for the sgs1 mgt1 strain (AID 161);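 note: 0% = growth of cultures given vehicle only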; conditions: S. cerevisiae sgs1 mgt1 strain, stronger effect = higher value
In short: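 Genetically altered yeast, compound exposure, growth inhibition relative to vehicle.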

[9] = NCI Yeast Anticancer Drug Screen. Data for the CLN2oe strain (AID 163);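 note: 0% = growth of vehicle-only control cultures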; conditions: S. cerevisiae CLN2oe strain, stronger effect = higher value
In short: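 Growth of a genetically modified yeast strain is measured after compound exposure and compared with cultures given vehicle alone.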

[10] = NCI Yeast Anticancer Drug Screen. Data for the cln2 rad14 strain (AID 165);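 note: 0% = growth equal to vehicle treated cultures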; conditions: S. cerevisiae cln2 rad14 strain, stronger effect = higher value
In short: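 Compounds are applied to the cln2 rad14 yeast strain, and growth is then compared with that of vehicle-treated cultures to give inhibition.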

[11] = NCI Yeast Anticancer Drug Screen. Data for the bub3 strain (AID 167); conditions: S. cerevisiae bub3 mutant strain, stronger effect = higher value
In short: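 In this screen, a yeast mutant lacking normal mitotic checkpoint function is challenged with compound. Relative growth versus vehicle gives the inhibition value.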

[12] = NCI Yeast Anticancer Drug Screen. Data for the wt2 strain (AID 169);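 note: 0% = growth of vehicle-treated yeast cultures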; conditions: S. cerevisiae wt2 strain growth inhibition, stronger effect = higher value
In short: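 This strain belongs to a panel of yeast strains with defined genetic alterations in DNA damage repair or cell cycle control. Compounds are applied, and growth inhibition is measured against vehicle-treated cultures.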

[13] = NCI Yeast Anticancer Drug Screen. Data for the mlh1 strain (AID 171);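 note: 0% = growth of vehicle-treated control cultures of the same strain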; conditions: S. cerevisiae mlh1 strain growth inhibition, stronger effect = higher value
In short: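 Growth of the mutant yeast strain after compound exposure, expressed as inhibition relative to vehicle-only controls.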

[14] = NCI Yeast Anticancer Drug Screen. Data for the sgs1 strain (AID 173);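 note: 0% = growth of vehicle-only control cultures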; conditions: S. cerevisiae sgs1 mutant, stronger effect = higher value
In short: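 Growth of a yeast strain bearing a defined genetic alteration is measured after compound treatment. Inhibition is expressed relative to vehicle-only controls.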

[15] = NCI Yeast Anticancer Drug Screen. Data for the mlh1 rad18 strain (AID 175); conditions: S. cerevisiae mlh1 rad18 strain growth inhibition, stronger effect = higher value
In short: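 Read-out is yeast growth inhibition, calculated against vehicle-only controls. The compound was applied to a strain engineered with DNA damage repair alterations.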

[16] = NCI Yeast Anticancer Drug Screen. Data for the rad18 strain (AID 177); conditions: S. cerevisiae rad18 mutant growth inhibition, stronger effect = higher value
In short: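 Growth of the mutant yeast strain after compound exposure, normalised to vehicle-only cultures.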

[17] = at 5.0 µM (retest, dose inferred, filed as 0.5)
[18] = at 50.0 µM (retest, dose inferred, filed as 5.0)

## Cc1cccc(/C=N/NC(=S)N2CCCC2)n1
[1]; at 1.2 µM
  growth inhibition: -25%
[1]; at 3.7 µM
  growth inhibition: -26%
[1]; at 11.0 µM
  growth inhibition: 27%
[1]; at 33.0 µM
  growth inhibition: 94% (active)
[1]; at 100.0 µM
  growth inhibition: 96% (active)
[2]; at 1.2 µM
  growth inhibition: -4%
[2]; at 3.7 µM
  growth inhibition: 1%
[2]; at 11.0 µM
  growth inhibition: 12%
[2]; at 33.0 µM
  growth inhibition: 94% (active)
[2]; at 100.0 µM
  growth inhibition: 96% (active)
[3]; at 1.2 µM
  growth inhibition: -21%
[3]; at 3.7 µM
  growth inhibition: -21%
[3]; at 11.0 µM
  growth inhibition: -24%
[3]; at 33.0 µM
  growth inhibition: -27%
[3]; at 100.0 µM
  growth inhibition: 38%
[4]; at 1.2 µM
  growth inhibition: -13%
[4]; at 3.7 µM
  growth inhibition: -14%
[4]; at 11.0 µM
  growth inhibition: 18%
[4]; at 33.0 µM
  growth inhibition: 94% (active)
[4]; at 100.0 µM
  growth inhibition: 96% (active)
[5]; at 1.2 µM
  growth inhibition: -10%
[5]; at 3.7 µM
  growth inhibition: -14%
[5]; [17]
  growth inhibition: 26%
[5]; at 11.0 µM
  growth inhibition: 35%
[5]; at 33.0 µM
  growth inhibition: 95% (active)
[5]; [18]
  growth inhibition: 94% (active)
[5]; at 50.0 µM
  growth inhibition: 86.3% (active)
[5]; at 100.0 µM
  growth inhibition: 95% (active)
[6]; at 1.2 µM
  growth inhibition: -24%
[6]; at 3.7 µM
  growth inhibition: -21%
[6]; [17]
  growth inhibition: 36%
[6]; at 11.0 µM
  growth inhibition: 73% (active)
[6]; at 33.0 µM
  growth inhibition: 94% (active)
[6]; [18]
  growth inhibition: 95% (active)
[6]; at 50.0 µM
  growth inhibition: 89.8% (active)
[6]; at 100.0 µM
  growth inhibition: 97% (active)
[7]; at 1.2 µM
  growth inhibition: 2%
[7]; at 3.7 µM
  growth inhibition: 6%
[7]; at 11.0 µM
  growth inhibition: 74% (active)
[7]; at 33.0 µM
  growth inhibition: 96% (active)
[7]; at 100.0 µM
  growth inhibition: 98% (active)
[8]; [17]
  growth inhibition: 25%
[8]; [18]
  growth inhibition: 47%
[8]; at 50.0 µM
  growth inhibition: 88.2% (active)
[9]; at 1.2 µM
  growth inhibition: -30%
[9]; at 3.7 µM
  growth inhibition: -31%
[9]; at 11.0 µM
  growth inhibition: 10%
[9]; at 33.0 µM
  growth inhibition: 93% (active)
[9]; at 100.0 µM
  growth inhibition: 96% (active)
[10]; [17]
  growth inhibition: 2%
[10]; [18]
  growth inhibition: 94% (active)
[10]; at 50.0 µM
  growth inhibition: 87% (active)
[11]; at 1.2 µM
  growth inhibition: -13%
[11]; at 3.7 µM
  growth inhibition: -8%
[11]; [17]
  growth inhibition: 40%
[11]; at 11.0 µM
  growth inhibition: 32%
[11]; at 33.0 µM
  growth inhibition: 95% (active)
[11]; [18]
  growth inhibition: 96% (active)
[11]; at 50.0 µM
  growth inhibition: 88.5% (active)
[11]; at 100.0 µM
  growth inhibition: 96% (active)
[12]; at 1.2 µM
  growth inhibition: -6%
[12]; at 3.7 µM
  growth inhibition: -8%
[12]; at 11.0 µM
  growth inhibition: 10%
[12]; at 33.0 µM
  growth inhibition: 93% (active)
[12]; at 100.0 µM
  growth inhibition: 96% (active)
[13]; at 1.2 µM
  growth inhibition: -8%
[13]; at 3.7 µM
  growth inhibition: -8%
[13]; at 11.0 µM
  growth inhibition: 48%
[13]; at 33.0 µM
  growth inhibition: 95% (active)
[13]; at 100.0 µM
  growth inhibition: 97% (active)
[14]; at 1.2 µM
  growth inhibition: -19%
[14]; at 3.7 µM
  growth inhibition: -21%
[14]; at 11.0 µM
  growth inhibition: 17%
[14]; at 33.0 µM
  growth inhibition: 95% (active)
[14]; at 100.0 µM
  growth inhibition: 96% (active)
[15]; [17]
  growth inhibition: 14%
[15]; [18]
  growth inhibition: 95% (active)
[15]; at 50.0 µM
  growth inhibition: 86% (active)

## CCOC(=O)[C@H]1Nc2ccc(OC)cc2C2c3ccccc3CC21 (stereo partly specified)
[1]; at 1.2 µM
  growth inhibition: -22%
[1]; at 3.7 µM
  growth inhibition: -27%
[1]; at 11.0 µM
  growth inhibition: -20%
[1]; at 33.0 µM
  growth inhibition: 57%
[1]; at 100.0 µM
  growth inhibition: 90% (active)
[2]; at 1.2 µM
  growth inhibition: -29%
[2]; at 3.7 µM
  growth inhibition: -27%
[2]; at 11.0 µM
  growth inhibition: -25%
[2]; at 33.0 µM
  growth inhibition: 50%
[2]; at 100.0 µM
  growth inhibition: 90% (active)
[3]; at 1.2 µM
  growth inhibition: -25%
[3]; at 3.7 µM
  growth inhibition: -19%
[3]; at 11.0 µM
  growth inhibition: -23%
[3]; at 33.0 µM
  growth inhibition: 10%
[3]; at 100.0 µM
  growth inhibition: 4%
[4]; at 1.2 µM
  growth inhibition: -40%
[4]; at 3.7 µM
  growth inhibition: -46%
[4]; at 11.0 µM
  growth inhibition: -46%
[4]; at 33.0 µM
  growth inhibition: 28%
[4]; at 100.0 µM
  growth inhibition: 83% (active)
[5]; at 1.2 µM
  growth inhibition: -21%
[5]; at 3.7 µM
  growth inhibition: -12%
[5]; [17]
  growth inhibition: 19%
[5]; at 11.0 µM
  growth inhibition: -19%
[5]; at 33.0 µM
  growth inhibition: 34%
[5]; [18]
  growth inhibition: 9%
[5]; at 50.0 µM
  growth inhibition: 70% (active)
[5]; at 100.0 µM
  growth inhibition: 91% (active)
[6]; at 1.2 µM
  growth inhibition: -48%
[6]; at 3.7 µM
  growth inhibition: -21%
[6]; [17]
  growth inhibition: -9%
[6]; at 11.0 µM
  growth inhibition: -48%
[6]; at 33.0 µM
  growth inhibition: 29%
[6]; [18]
  growth inhibition: 13%
[6]; at 50.0 µM
  growth inhibition: 34.1%
[6]; at 100.0 µM
  growth inhibition: 88% (active)
[7]; at 1.2 µM
  growth inhibition: -54%
[7]; at 3.7 µM
  growth inhibition: -49%
[7]; at 11.0 µM
  growth inhibition: -50%
[7]; at 33.0 µM
  growth inhibition: 0%
[7]; at 100.0 µM
  growth inhibition: 82% (active)
[8]; [17]
  growth inhibition: 8%
[8]; [18]
  growth inhibition: 53%
[8]; at 50.0 µM
  growth inhibition: 55.5%
[9]; at 1.2 µM
  growth inhibition: -23%
[9]; at 3.7 µM
  growth inhibition: -28%
[9]; at 11.0 µM
  growth inhibition: -21%
[9]; at 33.0 µM
  growth inhibition: 39%
[9]; at 100.0 µM
  growth inhibition: 89% (active)
[10]; [17]
  growth inhibition: 20%
[10]; [18]
  growth inhibition: 37%
[10]; at 50.0 µM
  growth inhibition: 57%
[11]; at 1.2 µM
  growth inhibition: -26%
[11]; at 3.7 µM
  growth inhibition: -19%
[11]; [17]
  growth inhibition: 4%
[11]; at 11.0 µM
  growth inhibition: -27%
[11]; at 33.0 µM
  growth inhibition: 51%
[11]; [18]
  growth inhibition: 83% (active)
[11]; at 50.0 µM
  growth inhibition: 53.4%
[11]; at 100.0 µM
  growth inhibition: 90% (active)
[12]; at 1.2 µM
  growth inhibition: -4%
[12]; at 3.7 µM
  growth inhibition: -14%
[12]; at 11.0 µM
  growth inhibition: -7%
[12]; at 33.0 µM
  growth inhibition: 55%
[12]; at 100.0 µM
  growth inhibition: 85% (active)
[13]; at 1.2 µM
  growth inhibition: -29%
[13]; at 3.7 µM
  growth inhibition: -21%
[13]; at 11.0 µM
  growth inhibition: -38%
[13]; at 33.0 µM
  growth inhibition: 46%
[13]; at 100.0 µM
  growth inhibition: 86% (active)
[14]; at 1.2 µM
  growth inhibition: 22%
[14]; at 3.7 µM
  growth inhibition: 15%
[14]; at 11.0 µM
  growth inhibition: 24%
[14]; at 33.0 µM
  growth inhibition: 71% (active)
[14]; at 100.0 µM
  growth inhibition: 90% (active)
[15]; [17]
  growth inhibition: -13%
[15]; [18]
  growth inhibition: 34%
[15]; at 50.0 µM
  growth inhibition: 60.4%
[16]; at 1.2 µM
  growth inhibition: 1%
[16]; at 3.7 µM
  growth inhibition: -9%
[16]; at 11.0 µM
  growth inhibition: 3%
[16]; at 33.0 µM
  growth inhibition: 56%
[16]; at 100.0 µM
  growth inhibition: 93% (active)

From PubChem BioAssay (NCI)
